In PubChem BioAssay AID1159580 (chemical genetic matrix, 2015):
The campaign covered roughly 5,500 compounds. About 2,000 (36%) were called active. Inconclusive results (about 18%) are left out. Cut-off read from the data, not from the text of the source: active = normalized growth mostly below about 0.91 (no sharp cut-off); inconclusive = no clear call, values can overlap the other calls; inactive = mostly above about 0.92. The list shows a part of the results.

Test: chemical genetic growth profiling, strain panel (AID 1159580);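 note: tested at 20 µM; growth read once vehicle control cultures reached saturation at 30 °C; 1 = growth at the plate median or of vehicle wells; lower values mean less growth of the strain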
Settings: S. cerevisiae deletion strains, growth OD

Measured: normalized growth

CC(C)c1ccc(-c2cc(=O)c3ccccc3o2)cc1
active: locus YHR030C, strain SLT2, stronger effect = lower value 0.631 | locus YKL048C, strain ELM1, stronger effect = lower value 0.797 | locus YLR113W, strain HOG1, stronger effect = lower value 0.596 | locus YPL256C, strain CLN2, stronger effect = lower value 0.714
inactive: locus YAR019C, strain CDC15, stronger effect = lower value 0.937 | locus YBL105C, strain PKC1, stronger effect = lower value 0.935 | locus YBR135W, strain CKS1, stronger effect = lower value 0.932 | locus YBR136W, strain MEC1, stronger effect = lower value 0.941 | locus YBR160W, strain CDC28, stronger effect = lower value 0.941 | locus YDL017W, strain CDC7, stronger effect = lower value 0.932 | locus YDL028C, strain MPS1, stronger effect = lower value 0.933 | locus YDL101C, strain DUN1, stronger effect = lower value 0.945 | locus YDL108W, strain KIN28, stronger effect = lower value 0.934 | locus YDL132W, strain cdc53, stronger effect = lower value 0.948 | locus YDL214C, strain PRR2, stronger effect = lower value 0.814 | locus YDR052C, strain DBF4, stronger effect = lower value 0.944 | locus YDR054C, strain cdc34, stronger effect = lower value 0.917 | locus YDR226W, strain ADK1, stronger effect = lower value 0.931 | locus YDR477W, strain SNF1, stronger effect = lower value 0.791 | locus YER123W, strain YCK3, stronger effect = lower value 0.721 | locus YER133W, strain GLC7, stronger effect = lower value 0.762 | locus YFL009W, strain cdc4, stronger effect = lower value 0.921 | locus YFL029C, strain CAK1, stronger effect = lower value 0.932 | locus YFR003C, strain YPI1, stronger effect = lower value 0.928 | locus YFR019W, strain FAB1, stronger effect = lower value 0.864 | locus YFR028C, strain CDC14, stronger effect = lower value 0.915 | locus YGR040W, strain KSS1, stronger effect = lower value 0.728 | locus YGR052W, strain FMP48, stronger effect = lower value 0.759 | locus YGR092W, strain DBF2, stronger effect = lower value 0.569 | locus YHR079C, strain IRE1, stronger effect = lower value 0.849 | locus YHR082C, strain KSP1, stronger effect = lower value 0.875 | locus YHR205W, strain SCH9, stronger effect = lower value 0.82 | locus YIL147C, strain SLN1, stronger effect = lower value 0.932 | locus YJL095W, strain BCK1, stronger effect = lower value 0.82 | locus YJL128C, strain PBS2, stronger effect = lower value 0.86 | locus YJL157C, strain FAR1, stronger effect = lower value 0.832 | locus YJR016C, strain ILV3, stronger effect = lower value 0.922 | locus YJR066W, strain TOR1 (second series), stronger effect = lower value 0.633 | locus YJR066W, strain TOR1, stronger effect = lower value 0.863 | locus YKL067W, strain YNK1, stronger effect = lower value 0.812 | locus YKL101W, strain HSL1, stronger effect = lower value 0.725 | locus YKL193C, strain SDS22, stronger effect = lower value 0.928 | locus YKL203C, strain TOR2, stronger effect = lower value 0.836 | locus YLR133W, strain CKI1, stronger effect = lower value 0.855 | locus YLR403W, strain SFP1, stronger effect = lower value 0.858 | locus YML070W, strain DAK1, stronger effect = lower value 0.698 | locus YMR001C, strain CDC5, stronger effect = lower value 0.921 | locus YMR205C, strain PFK2 (second series), stronger effect = lower value 0.846 | locus YMR277W, strain FCP1, stronger effect = lower value 0.917 | locus YNL006W, strain LST8, stronger effect = lower value 0.932 | locus YNL020C, strain ARK1, stronger effect = lower value 0.833 | locus YNL161W, strain CBK1, stronger effect = lower value 0.934 | locus YNL183C, strain NPR1, stronger effect = lower value 0.861 | locus YNL207W, strain RIO2, stronger effect = lower value 0.924 | locus YNL222W, strain SSU72, stronger effect = lower value 0.934 | locus YNL307C, strain MCK1 (second series), stronger effect = lower value 0.809 | locus YOL078W, strain AVO1, stronger effect = lower value 0.928 | locus YOL136C, strain PFK27, stronger effect = lower value 0.792 | locus YOR061W, strain CKA2, stronger effect = lower value 0.822 | locus YOR119C, strain RIO1, stronger effect = lower value 0.778 | locus YOR231W, strain MKK1, stronger effect = lower value 0.799 | locus YOR329C, strain SCD5, stronger effect = lower value 0.939 | locus YPL031C, strain PHO85, stronger effect = lower value 0.781 | locus YPL153C, strain RAD53, stronger effect = lower value 0.716 | locus YPL204W, strain HRR25, stronger effect = lower value 0.724 | locus YPL209C, strain IPL1, stronger effect = lower value 0.937 | locus YPR025C, strain CCL1, stronger effect = lower value 0.937 | locus YPR106W, strain ISR1, stronger effect = lower value 0.926 | locus YPR111W, strain DBF20, stronger effect = lower value 0.918 | strain NNK1, stronger effect = lower value 0.921 | strain TSCII, stronger effect = lower value 0.929
